Inconclusive results are not listed. Entries that show only a call come without a potency. The source made the active and inactive calls. Calls follow the shape of the dose curve; as a rule, active = well fitted inhibition curve with a large enough effect; inconclusive = small, poorly fitted or top-dose-only effect; inactive = flat fitted curve, though single readings scatter. Numbered stars: 1 amine (or outer) side, 2 acyl side, 3 side chain; on linkers, the order of the positions; unused ones are H or OH. Bridge positions count the residues as written; N and C are the ends. Square brackets hold non-standard residues; d marks the D form. Peptide text beside a SMILES is read from it. ξ: configuration not given here. X1 = CCCCCCCCCC(=O)[C@H](C(=O)[*:2])[C@@H]1CNC(=O)[C@@H](N[*:1])CS1; Phe(3R-OH) = O=C([C@@H](N[*:1])[C@H](O[*:3])c1ccccc1)[*:2]; NMeTrp(4-OMe) = CN[C@@H](Cc1c[nH]c2cccc(OC)c12)C(=O)O; ξThr(3R)(O-yl) = C[C@@H](O[*:3])C(N[*:1])C(=O)[*:2]; NMeThr(3ξ) = CN[C@H](C(=O)O)C(C)O; NMeL = CN[C@@H](CC(C)C)C(=O)O; NMeV = CN[C@H](C(=O)O)C(C)C; ξIle = CC[C@H](C)C(N)C(=O)O; ξV = CC(C)C(N)C(=O)O

The values below come from PubChem BioAssay (NCATS).
Potency is read from the fitted curve at half-maximal effect.

The nature of the assay: qHTS assay for small molecule disruptors of mitochondrial membrane potential screened against the NCATS CANVASS Library (AID 1347389). Also: nearly all actives have a fitted effect of over 60% in size. As to conditions: HepG2 mitochondrial membrane potential, m-MPI red/green ratio, 1.5 h; series mostly up to 46.1 µM. From the text: Natural products and their derivatives continue to be wellsprings of nascent therapeutic potential. However, many laboratories have limited resources for biological evaluation, leaving their previously isolated or synthesized compounds largely or completely untested. To address this issue, the Canvass library of natural products was assembled (https://tripod.nih.gov/canvass), in collaboration with academic and industry researchers, for quantitative high-throughput screening (qHTS) across a diverse set of cell-based and biochemical assays. The pure (>85% purity by liquid chromatography/mass spectrometry [LC/MS]) Canvass library of 346 natural products were submitted by 45 academic laboratories and companies around the world. We collected pure natural products to circumvent deconvolution and structure elucidation due to time and resource limitations. The library was formatted into 1536-well plates and evaluated in 50 qHTS (in an 11-pnt concentration series) bioassays with broad scope of disease-relevant mechanisms. The resulting data set from 50 different assays was then systematically analyzed to identify overall trends and specific natural products with interesting biological activities. Reported herein are the results of each individual qHTS and their corresponding assay protocol. In healthy cells, the mitochondria are polarized and mitochondrial-membrane potential indicator (m-MPI) accumulates in the mitochondria as red fluorescent aggregates (emission at 590 nm). As the mitochondrial membrane depolarizes, m-MPI red-colored J-aggregates are converted to green fluorescent monomers (emission at 535 nm) and released from mitochondria into the cytosol. In response to mitochondrial depolarization, the red-to-green fluorescence ratio decreases. National Center for Advancing Translational Sciences (NCATS), Rockville, MD National Institute of Health (NIH), Bethesda, Maryland
Mitochondrial membrane potential protocol: 2,000 HepG2 cells in 5 uL/well were dispensed into black, clear-bottom 1536-well plates using a Multidrop Combi (Thermo Scientific) dispenser. The assay plates were incubated overnight at 37C to allow cells to attach to the wells, followed by the transfer of 23 nL compound or DMSO vehicle by a pin tool (Kalypsys). The plates were incubated for 1 hr at 37C and 5% CO2, followed by the addition of 5 uL of 2X Mito-MPS dye (BD Biosciences) into each well using Flying Reagent Dispenser (Aurora Discovery) and then following 30 min incubation at 37C. Fluorescence intensity (490nm excitation and 535nm emission for monomers; and 540nm excitation and 590nm emissions for aggregates) was measured using an Envision plate reader.
(In general: In qHTS, concentration-response curves come from the screen itself.)
Turning to `C=C1/C=C\C(CCC)=C\c2csc(n2)C(C)NC(=O)C[C@@]2(CC(=O)O)CCC(=C)[C@H](C1)S2` (stereo not given in full), the Potency entry was “inactive”.

As for `CC(=O)[C@@H]1[C@@H](O)C[C@H]2[C@]3(C)CC[C@H]4C(C)(C)CCC[C@]4(CO)[C@H]3C[C@H]3OC(=O)[C@@H]1[C@@]32C`, the Potency result is “inactive”.

In the case of `O=c1cc(-c2ccc(O)cc2)oc2c([C@@H]3OC(CO)[C@H](O)[C@@H](O)[C@H]3O)c(O)cc(O)c12` (stereo not given in full), the Potency result is “inactive”.

As for `C[C@@H](O)[C@H]1OC(=O)C=C2[C@]3(C)[C@H]4[C@H](OC(=O)[C@@]4(C)[C@@H](O)[C@H]4O[C@H]43)[C@H]3O[C@@]231`, the Potency entry is “inactive”.

In the case of `C=C(C)C(=O)O[C@H]1C[C@H](C)[C@@H](OC(C)=O)CC[C@@]2(C)O[C@@H]2[C@H]2OC(=O)C(COC(C)=O)=C12`, the Potency result is “inactive”.

`COc1cc(O)c2c3c(c(O)cc(C)c13)C(=O)OC2`: the Potency is 18.6 µM (active).

Take `O=C1C[C@@H](c2ccc(O)c(-c3c(O)cc(O)c4c3O[C@H](c3ccc(O)cc3)CC4=O)c2)Oc2cc(O)cc(O)c21`: the Potency entry is “inactive”.

`CN1C(=O)C2C(N=CN2C)N(C)C1=O` (stereo not given): the Potency entry was “inactive”.

Consider `C=C1C[C@@]23C=CC(=O)[C@@](C)(CCC(=O)Nc4c(O)ccc(C(=O)O)c4O)C2C[C@@H]1C(O)C3` (stereo not given in full), for which the Potency entry is “inactive”.

`C=C[C@]1(C)CC[C@@H]([C@H](C)C(=O)/C=C/C(C)C)O1`: the Potency result was “inactive”.

Consider `O=C(O)[C@@]12CO[C@@]3(O)C4CCN(CC[C@H]31)[C@H]4c1c2[nH]c2ccccc12`, for which the Potency result was “inactive”.

`C[C@@]12CCC[C@@](C)(C(=O)O)[C@H]1CC[C@]13C[C@H]4C[C@H](O[C@@]4(C)C1)[C@H]32`: the Potency result is “inactive”.

For `CCCCCCCCCCCCCCCC(=O)OC/C=C(\C)CCCC(C)CC(C)C(C)C` (stereo not given), the Potency entry is “inactive”.

Regarding `CC(=O)O[C@@H]1C=C2C(=O)OC[C@]2(O)[C@@]2(C)CCCC(C)(C)[C@H]12`, the Potency is 18.6 µM (active).

For `C[C@H]1C[C@@H]([C@@H]2CC[C@]34O[C@H](CC[C@@]35C[C@H](C)C(=O)O5)CN24)OC1=O`, the Potency result is “inactive”.

As to `CC(O)/C=C/C1(O)C(C)(C)CC(O)CC1(C)O` (stereo not given), the Potency entry was “inactive”.

Regarding `C/C(=C\[C@H](C)C(=O)CCCC1CC(=O)NC(=O)C1)[C@@H]1OC(=O)/C=C/CC/C=C/C[C@@H](O)[C@@H]1C`, the Potency entry is “inactive”.

Turning to `CO[C@H]1/C=C/CC[C@@H](S[C@@H]2O[C@H](CO)[C@@H](O)[C@H](O)[C@H]2O)CC(=O)O[C@@H](/C(C)=C/[C@H](C)C(=O)CCCC2CC(=O)NC(=O)C2)[C@@H](C)[C@@H]1O`, the Potency result was “inactive”.

For `OCc1ccc2ocnc2c1`, the Potency entry was “inactive”.

In the case of `CC1(C)[C@H](Br)CC[C@]23C[C@]4(C)C(=O)CC12C[C@H]34`, the Potency result was “inactive”.

Turning to `C=C1C(=O)C[C@H]2C[C@@H]1[C@]2(C)CCC=C(C)C`, the Potency entry is “inactive”.

As for `CC1=CC2=C[C@H](C)C[C@@]23OC(=C(C)C3=O)CC(C)(C)/C=C/C1=O`, the Potency is 5.24 µM (active).

Take `CO[C@@H]1C[C@@H](C[C@H]2CC[C@H](C)[C@H]([C@@H](C)C(=O)O)O2)O[C@]2(O[C@](C)([C@H]3CC[C@@](C)([C@@H]4O[C@@H]([C@H]5O[C@](C)(O)[C@H](C)C[C@@H]5C)C[C@@H]4C)O3)C[C@H]2C)[C@@H]1C`: the Potency was 18.6 µM (active).

With `CNc1ccc(Cl)cc1C(=O)OC[C@]1(C)[C@H]2CC[C@]3(C)[C@@H](C[C@@H](OC)[C@H](C)[C@H]3C3=C(O)C(=O)OC3O)[C@]2(C)CC[C@H]1O` (stereo not given in full), the Potency entry was “inactive”.

Take `O=c1cc(-c2ccc(O)c(O[C@@H]3O[C@H](CO)[C@@H](O)[C@H](O)[C@H]3O)c2)oc2cc(O[C@@H]3O[C@H](CO)[C@@H](O)[C@H](O)[C@H]3O)cc(O)c12`: the Potency entry was “inactive”.

Turning to `C=C1C[C@@]23C=CC(=O)[C@@](C)(CCC(=O)Nc4c(OC5O[C@H](CO)[C@@H](O)[C@H](O)[C@H]5O)ccc(C(=O)O)c4O)C2C[C@@H]1CC3` (stereo not given in full), the Potency entry was “inactive”.

With `C=CC(=C)CC[C@]1(C)[C@H]2C[C@H](OC(=O)C(C)CC)C=C3[C@H](OC(C)=O)O[C@H](OC(C)=O)[C@@]32[C@H](OC)C[C@@H]1C` (stereo not given in full), the Potency was 15.2 µM (active).

Regarding `C=CC(C)(C)C(=O)[C@@H](C)[C@@H]1CC[C@](C)(C=C)O1`, the Potency result is “inactive”.

Turning to `C[C@@H](CCC[C@]1(C)C(=O)C=C[C@]23C[C@H]4C[C@H](O[C@@]4(C)C2)C31)C(=O)N[C@@H](CO)C(=O)O` (stereo not given in full), the Potency entry is “inactive”.

Consider `O=C(O)[C@@]12COC3(O)C1CCN1CC[C@H]3[C@@H]1c1c2[nH]c2ccccc12`, for which the Potency result is “inactive”.

As for `C[C@@H]1C(=O)[C@]23CC[C@H]1C[C@]21O[C@H]2C(C)(C)C=CC(=O)[C@@]23COC1=O`, the Potency entry was “inactive”.

With `COc1ccc([C@@H]2c3cc(OC)c(OC)cc3C(=O)[C@H](C)C2C)cc1OC` (stereo not given in full), the activity change, negative = depolarization is -7.07% [at 9.19 µM] (inactive).

With `COc1ccc2cc(NC(=O)C3=NO[C@H]4[C@H](O)C=C[C@@H](Cl)[C@@]4(O)C3)c(=O)oc2c1OC`, the Potency entry was “inactive”.

As to `CC[C@H](C)C(NC(=O)[C@@H](NC)C(C)C)C(=O)NC1C(=O)N(C)[C@@H](C(C)O)C(=O)N[C@@H](C(C)C)C(=O)N(C)[C@@H](CC(C)C)C(=O)NC(C(C)C)C(=O)N(C)[C@@H](C(C)C)C(=O)N(C)[C@@H](Cc2c[nH]c3cccc(OC)c23)C(=O)N[C@@H](C(C)C)C(=O)N[C@@H]([C@H](O)c2ccccc2)C(=O)N[C@@H](C(C)C)C(=O)O[C@@H]1C` (stereo partly drawn) (H-[NMeV][ξIle][ξThr(3R)(O-yl)][NMeThr(3ξ)]V[NMeL][ξV][NMeV][NMeTrp(4-OMe)]V[Phe(3R-OH)]V; ester 3-C), the Potency result is “inactive”.

As to `CC(C)(Br)[C@@H](Cl)C[C@H](Br)[C@](C)(Cl)/C=C/Br`, the Potency is 16.6 µM (active).

For the compound `CCCCCCCCCC(=O)[C@@H]1C(=O)N[C@@H](CC(C)C)C(=O)N[C@H](C)C(=O)N2CCC[C@H]2C(=O)N[C@@H](C(C)C)C(=O)N[C@H]2CS[C@H]1CNC2=O` (cyclo(L[dA]PV[X1])), the Potency result was “inactive”.

Take `O=Cc1ccc2n1C[C@@]1(OC2)O[C@H](CO)[C@@H](O)[C@@H]1O`: the Potency result was “inactive”.

On to `CC1C(=O)C23CCC1C[C@@]21O[C@H]2C(C)(C)C=CC(=O)[C@@]23COC1=O` (stereo not given in full), for which the Potency entry is “inactive”.

With `CO[C@@H]1[C@H](O)[C@@H](C)O[C@@H](OC[C@H]2/C=C/C=C/C(=O)C(C)C[C@H](C)C(O[C@@H]3O[C@H](C)CC4(OC(=O)O[C@@H]4C)C3O)[C@@H](C)/C=C/C(=O)OC2C)[C@@H]1OC` (stereo not given in full), the Potency entry was “inactive”.

Take `CC1(C)CCC[C@]2(C)[C@@H]1CC[C@@]13C[C@@H](CC[C@H]12)C(C)(O)C3` (stereo not given in full): the Potency entry was “inactive”.
